Measured values as given in the supplement of paper PMC11001985.
Unmarked numbers belong to inactive results.

compound: C#CCNC(=O)CCSSCCC(=O)NCCc1ccc(C=O)c(C=O)c1; test: lysine labeling ratio R10:1 (500 µM / 50 µM probe), SILAC-ABPP in living cells; higher = lower intrinsic lysine reactivity toward the probe, active = 2 or less; conditions: HeLa; probe concentrations 500 vs 50 µM
In short: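 Measurements came from LC-MS/MS on a TIMS-TOF Pro of mixed SILAC light and heavy HeLa lysates after click to biotin-azide, trypsin digestion, neutravidin capture, DTT release and alkylation. Before lysis, the living cells sat in PBS at room temperature with 50 µM or 500 µM of an alkyne-tagged, disulfide-linked lysine probe, and labels were swapped forward and reverse. R per lysine is the median across both swap directions of the filtered median high-probe/low-probe MS1 peptide ratio. The cap is 20.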

Chain of UniProt Q15149 (Q15149 whole entry): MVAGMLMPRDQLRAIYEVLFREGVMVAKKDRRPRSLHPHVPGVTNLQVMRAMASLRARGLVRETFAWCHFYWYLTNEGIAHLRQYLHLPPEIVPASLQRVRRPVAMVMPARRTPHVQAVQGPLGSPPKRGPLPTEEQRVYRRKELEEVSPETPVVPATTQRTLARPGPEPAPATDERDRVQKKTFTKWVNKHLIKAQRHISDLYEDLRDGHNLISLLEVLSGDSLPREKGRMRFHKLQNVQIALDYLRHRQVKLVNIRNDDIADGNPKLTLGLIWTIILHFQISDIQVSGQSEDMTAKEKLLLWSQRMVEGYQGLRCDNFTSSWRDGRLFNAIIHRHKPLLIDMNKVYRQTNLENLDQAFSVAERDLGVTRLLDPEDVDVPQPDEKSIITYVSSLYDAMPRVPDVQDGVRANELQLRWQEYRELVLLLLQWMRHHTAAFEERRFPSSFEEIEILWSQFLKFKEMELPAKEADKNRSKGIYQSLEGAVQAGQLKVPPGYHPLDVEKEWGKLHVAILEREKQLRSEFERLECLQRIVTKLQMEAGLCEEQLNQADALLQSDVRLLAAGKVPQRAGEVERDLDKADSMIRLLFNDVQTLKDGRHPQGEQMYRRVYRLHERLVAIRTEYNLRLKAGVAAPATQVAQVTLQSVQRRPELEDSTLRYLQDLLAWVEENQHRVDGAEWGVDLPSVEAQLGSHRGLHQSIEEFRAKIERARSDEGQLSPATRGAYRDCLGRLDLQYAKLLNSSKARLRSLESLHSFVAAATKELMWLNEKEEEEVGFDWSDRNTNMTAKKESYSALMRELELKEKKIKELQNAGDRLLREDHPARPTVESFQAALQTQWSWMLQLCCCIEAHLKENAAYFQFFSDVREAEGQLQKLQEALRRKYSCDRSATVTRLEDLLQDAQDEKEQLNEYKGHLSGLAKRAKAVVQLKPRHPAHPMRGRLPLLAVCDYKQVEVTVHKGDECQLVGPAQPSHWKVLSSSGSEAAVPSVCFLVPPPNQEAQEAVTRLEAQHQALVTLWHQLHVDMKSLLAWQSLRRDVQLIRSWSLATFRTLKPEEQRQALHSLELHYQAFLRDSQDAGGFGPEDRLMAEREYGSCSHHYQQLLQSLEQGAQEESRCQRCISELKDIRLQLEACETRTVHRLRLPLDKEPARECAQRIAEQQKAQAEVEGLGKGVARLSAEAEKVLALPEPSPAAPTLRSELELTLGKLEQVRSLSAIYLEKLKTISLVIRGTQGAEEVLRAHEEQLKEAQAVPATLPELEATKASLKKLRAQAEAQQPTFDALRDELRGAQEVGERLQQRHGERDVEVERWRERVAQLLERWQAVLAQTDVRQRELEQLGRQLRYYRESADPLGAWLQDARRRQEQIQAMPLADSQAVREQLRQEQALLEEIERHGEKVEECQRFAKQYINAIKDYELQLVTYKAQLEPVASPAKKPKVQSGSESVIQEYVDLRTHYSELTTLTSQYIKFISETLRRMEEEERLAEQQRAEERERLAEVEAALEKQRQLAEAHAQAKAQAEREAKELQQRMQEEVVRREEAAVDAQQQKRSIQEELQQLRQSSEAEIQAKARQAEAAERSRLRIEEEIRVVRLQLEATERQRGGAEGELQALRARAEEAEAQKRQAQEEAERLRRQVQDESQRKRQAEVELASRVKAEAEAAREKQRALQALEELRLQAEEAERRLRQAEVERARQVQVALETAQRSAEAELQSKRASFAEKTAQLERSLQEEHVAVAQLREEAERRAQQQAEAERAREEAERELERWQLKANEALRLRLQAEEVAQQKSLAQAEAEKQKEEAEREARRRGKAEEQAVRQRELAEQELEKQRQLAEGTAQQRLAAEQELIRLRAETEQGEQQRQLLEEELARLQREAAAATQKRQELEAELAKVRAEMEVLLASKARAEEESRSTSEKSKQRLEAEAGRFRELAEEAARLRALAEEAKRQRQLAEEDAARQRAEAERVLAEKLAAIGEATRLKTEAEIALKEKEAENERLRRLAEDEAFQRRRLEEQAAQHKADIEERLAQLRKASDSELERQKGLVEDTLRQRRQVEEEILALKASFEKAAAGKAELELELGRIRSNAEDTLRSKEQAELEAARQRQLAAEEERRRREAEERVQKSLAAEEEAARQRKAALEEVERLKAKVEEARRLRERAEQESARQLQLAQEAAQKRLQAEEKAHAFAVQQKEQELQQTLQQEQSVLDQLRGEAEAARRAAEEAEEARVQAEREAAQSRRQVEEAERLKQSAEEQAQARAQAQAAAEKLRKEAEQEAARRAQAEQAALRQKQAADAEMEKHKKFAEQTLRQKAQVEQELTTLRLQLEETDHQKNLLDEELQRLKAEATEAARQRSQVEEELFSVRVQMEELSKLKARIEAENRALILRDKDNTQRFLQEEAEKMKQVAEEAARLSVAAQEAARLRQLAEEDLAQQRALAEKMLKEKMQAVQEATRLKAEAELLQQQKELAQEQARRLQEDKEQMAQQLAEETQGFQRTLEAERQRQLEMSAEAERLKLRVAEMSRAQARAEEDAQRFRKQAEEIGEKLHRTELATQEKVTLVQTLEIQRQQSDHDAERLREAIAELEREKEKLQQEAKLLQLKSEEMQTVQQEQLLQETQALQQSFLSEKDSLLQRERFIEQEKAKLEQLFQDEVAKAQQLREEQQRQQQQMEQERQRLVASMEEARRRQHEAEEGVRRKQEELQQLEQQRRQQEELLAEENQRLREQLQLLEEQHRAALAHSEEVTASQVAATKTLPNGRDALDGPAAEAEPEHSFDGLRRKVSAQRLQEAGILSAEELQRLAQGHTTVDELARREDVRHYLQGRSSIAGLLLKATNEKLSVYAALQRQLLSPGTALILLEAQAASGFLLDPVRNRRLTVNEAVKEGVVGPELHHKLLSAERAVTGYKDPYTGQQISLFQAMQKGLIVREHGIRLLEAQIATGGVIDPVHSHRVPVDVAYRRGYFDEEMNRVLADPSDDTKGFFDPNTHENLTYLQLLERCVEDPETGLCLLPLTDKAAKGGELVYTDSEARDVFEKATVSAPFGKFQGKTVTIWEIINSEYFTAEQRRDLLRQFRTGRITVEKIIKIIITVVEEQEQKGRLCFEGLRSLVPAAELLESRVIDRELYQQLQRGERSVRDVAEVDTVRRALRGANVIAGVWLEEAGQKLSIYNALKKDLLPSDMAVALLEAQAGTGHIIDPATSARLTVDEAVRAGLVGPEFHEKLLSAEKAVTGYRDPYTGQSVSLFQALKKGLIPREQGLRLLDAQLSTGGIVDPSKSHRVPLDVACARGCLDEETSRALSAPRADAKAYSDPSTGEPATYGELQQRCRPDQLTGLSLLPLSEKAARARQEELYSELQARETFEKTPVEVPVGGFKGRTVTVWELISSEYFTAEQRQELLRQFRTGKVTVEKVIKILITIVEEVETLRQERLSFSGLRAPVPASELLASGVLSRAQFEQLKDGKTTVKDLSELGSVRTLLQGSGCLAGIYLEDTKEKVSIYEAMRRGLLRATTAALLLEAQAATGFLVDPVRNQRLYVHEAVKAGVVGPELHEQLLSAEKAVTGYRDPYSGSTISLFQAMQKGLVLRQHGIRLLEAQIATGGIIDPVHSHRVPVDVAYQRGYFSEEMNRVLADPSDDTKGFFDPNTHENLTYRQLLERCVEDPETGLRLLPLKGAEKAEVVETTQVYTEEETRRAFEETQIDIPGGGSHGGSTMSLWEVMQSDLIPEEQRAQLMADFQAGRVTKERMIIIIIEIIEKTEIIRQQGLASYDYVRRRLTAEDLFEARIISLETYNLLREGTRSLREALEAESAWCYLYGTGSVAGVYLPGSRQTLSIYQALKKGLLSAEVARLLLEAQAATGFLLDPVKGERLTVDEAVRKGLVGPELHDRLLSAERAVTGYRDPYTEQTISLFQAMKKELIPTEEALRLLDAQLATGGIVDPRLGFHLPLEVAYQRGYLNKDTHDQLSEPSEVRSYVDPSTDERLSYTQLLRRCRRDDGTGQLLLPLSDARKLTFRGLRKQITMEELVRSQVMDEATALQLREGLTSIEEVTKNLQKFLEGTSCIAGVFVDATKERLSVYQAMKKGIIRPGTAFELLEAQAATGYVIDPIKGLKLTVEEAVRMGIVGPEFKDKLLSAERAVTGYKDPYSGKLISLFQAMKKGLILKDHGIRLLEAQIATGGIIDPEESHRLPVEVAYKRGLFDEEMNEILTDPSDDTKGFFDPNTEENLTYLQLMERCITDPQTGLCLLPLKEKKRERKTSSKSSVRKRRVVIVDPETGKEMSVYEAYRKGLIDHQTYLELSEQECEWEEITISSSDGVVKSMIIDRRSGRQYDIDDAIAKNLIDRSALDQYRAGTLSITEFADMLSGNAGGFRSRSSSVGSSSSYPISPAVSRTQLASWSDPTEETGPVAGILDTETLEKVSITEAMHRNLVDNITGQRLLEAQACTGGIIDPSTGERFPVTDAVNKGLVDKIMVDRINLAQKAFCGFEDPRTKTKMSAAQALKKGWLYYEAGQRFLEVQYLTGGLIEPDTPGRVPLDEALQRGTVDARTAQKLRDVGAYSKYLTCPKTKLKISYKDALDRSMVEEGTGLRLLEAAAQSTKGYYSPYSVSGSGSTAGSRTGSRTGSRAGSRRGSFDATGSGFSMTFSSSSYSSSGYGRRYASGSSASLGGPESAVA
Chain of UniProt O95084 (O95084 whole entry): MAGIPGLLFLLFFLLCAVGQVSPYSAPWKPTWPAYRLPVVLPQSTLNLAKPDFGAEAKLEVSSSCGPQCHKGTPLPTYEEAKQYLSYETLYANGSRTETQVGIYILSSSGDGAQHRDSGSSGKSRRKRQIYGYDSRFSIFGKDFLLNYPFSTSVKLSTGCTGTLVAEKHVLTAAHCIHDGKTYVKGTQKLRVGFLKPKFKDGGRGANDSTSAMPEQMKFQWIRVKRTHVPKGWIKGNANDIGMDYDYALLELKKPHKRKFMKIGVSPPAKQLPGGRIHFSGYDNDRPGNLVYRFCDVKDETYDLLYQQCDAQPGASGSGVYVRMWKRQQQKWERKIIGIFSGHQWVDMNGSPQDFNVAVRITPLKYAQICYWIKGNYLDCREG

Target	lysine labeling ratio R10:1
FLNB (lysine site: K2470) (UniProt O75369)	1.78 (active)
ZMPSTE24 (lysine site: K259) (UniProt O75844)	2.08
UniProt P60842 (lysine site: K54)	1.77 (active)
TGFBR3 (lysine site: K667) (UniProt Q03167)	0.83 (active)
CELSR2 (lysine site: K2300) (UniProt Q9HCU4)	1.18 (active)
SPTAN1 (lysine site: K1838) (UniProt Q13813)	0.73 (active)
FAT1 (lysine site: K2562) (UniProt Q14517)	1.58 (active)
TKT (lysine site: K204) (UniProt P29401)	10.2
CACNA2D1 (lysine site: K842) (UniProt P54289)	4.24
UniProt O95084 (lysine site: K270)	2.67
UniProt P54851 (lysine site: K129)	4.76
KIRREL (lysine site: K113) (UniProt Q96J84)	2.15
UniProt P62316 (lysine site: K18)	2.06
ACSL4 (lysine site: K702) (UniProt O60488)	2.14
THBS1 (lysine site: K306) (UniProt P07996)	2.27
FLNA (lysine site: K1824) (UniProt P21333)	5.16
UniProt Q15149 (lysine site: K1886)	1.49 (active)
UniProt Q9BZM4 (lysine site: K192)	1.43 (active)
H2AFX (lysine site: K37) (UniProt P16104)	2.89
UniProt Q15149 (lysine site: K923)	9.2
MSN (lysine site: K63) (UniProt P26038)	1.1 (active)
FSCN1 (lysine site: K43) (UniProt Q16658)	1.7 (active)
EPHB4 (lysine site: K486) (UniProt P54760)	4.21
